{
  "source": "PubChem BioAssay AID1159580",
  "about": "(chemical genetic matrix, 2015)",
  "assay": "chemical genetic growth profiling, strain panel (AID 1159580);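 note: tested at 20 µM; growth read once vehicle control cultures reached saturation at 30 °C; 1 = growth at the plate median or of vehicle wells; lower values mean less growth of the strain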",
  "settings": "S. cerevisiae deletion strains, growth OD",
  "note": "Where “and” joins values, the source holds several entries; their conditions need not be identical. Equal entries are not always repeated. Out of some 5,500 compounds screened, about 2,000 (36%) were called active. Roughly 18% stayed inconclusive and do not appear here. This is one part of the list. Values without a mark were called inactive. Cut-off read from the data, not from the text of the source: active = normalized growth mostly below about 0.91 (no sharp cut-off); inconclusive = no clear call, values can overlap the other calls; inactive = mostly above about 0.92.",
  "data": [
    {"compound": "NC(=O)c1cc([N+](=O)[O-])cc([N+](=O)[O-])c1", "values": [
      {"measurement": "normalized growth", "setting": "locus YAL021C, strain ccr4, active compounds read low", "result": 1.03},
      {"measurement": "normalized growth", "setting": "locus YAL026C, strain drs2, active compounds read low", "result": 0.962},
      {"measurement": "normalized growth", "setting": "locus YAL030W, strain snc1, active compounds read low", "result": 1.01},
      {"measurement": "normalized growth", "setting": "locus YBL061C, strain skt5, active compounds read low", "result": 1.02},
      {"measurement": "normalized growth", "setting": "locus YBR009C, strain hhf1, active compounds read low", "result": 0.972},
      {"measurement": "normalized growth", "setting": "locus YBR021W, strain FUR4, active compounds read low", "result": 0.99},
      {"measurement": "normalized growth", "setting": "locus YBR023C, strain chs3, active compounds read low", "result": 1.02},
      {"measurement": "normalized growth", "setting": "locus YBR171W, strain sec66, active compounds read low", "result": 1.04},
      {"measurement": "normalized growth", "setting": "locus YBR229C, strain ROT2, active compounds read low", "result": 1.02},
      {"measurement": "normalized growth", "setting": "locus YBR231C, strain swc5, active compounds read low", "result": 0.991},
      {"measurement": "normalized growth", "setting": "locus YBR279W, strain paf1, active compounds read low", "result": 1.03},
      {"measurement": "normalized growth", "setting": "locus YCL011C, strain gbp2, active compounds read low", "result": 1.02},
      {"measurement": "normalized growth", "setting": "locus YCL016C, strain dcc1, active compounds read low", "result": 1.05},
      {"measurement": "normalized growth", "setting": "locus YCL029C, strain bik1, active compounds read low", "result": 0.983},
      {"measurement": "normalized growth", "setting": "locus YCL061C, strain MRC1, active compounds read low", "result": 1.01},
      {"measurement": "normalized growth", "setting": "locus YCL069W, strain vba3, active compounds read low", "result": 1.02},
      {"measurement": "normalized growth", "setting": "locus YCR088W, strain abp1, active compounds read low", "result": 1.02},
      {"measurement": "normalized growth", "setting": "locus YDL005C, strain med2, active compounds read low", "result": 1.03},
      {"measurement": "normalized growth", "setting": "locus YDL035C, strain GPR1, active compounds read low", "result": 0.992},
      {"measurement": "normalized growth", "setting": "locus YDL040C, strain nat1, active compounds read low", "result": 1.01},
      {"measurement": "normalized growth", "setting": "locus YDL074C, strain BRE1, active compounds read low", "result": 0.986},
      {"measurement": "normalized growth", "setting": "locus YDL101C, strain DUN1, active compounds read low", "result": 0.989},
      {"measurement": "normalized growth", "setting": "locus YDL134C, strain PPH21, active compounds read low", "result": 1.01},
      {"measurement": "normalized growth", "setting": "locus YDL185W, strain tfp1, active compounds read low", "result": 0.974},
      {"measurement": "normalized growth", "setting": "locus YDL192W, strain arf1, active compounds read low", "result": 0.986},
      {"measurement": "normalized growth", "setting": "locus YDR001C, strain nth1, active compounds read low", "result": 1.01},
      {"measurement": "normalized growth", "setting": "locus YDR069C, strain doa4, active compounds read low", "result": 0.979},
      {"measurement": "normalized growth", "setting": "locus YDR101C, strain arx1, active compounds read low", "result": 0.982},
      {"measurement": "normalized growth", "setting": "locus YDR137W, strain rgp1, active compounds read low", "result": "1.25 [resistant] (active)"},
      {"measurement": "normalized growth", "setting": "locus YDR159W, strain sac3, active compounds read low", "result": 1.04},
      {"measurement": "normalized growth", "setting": "locus YDR162C, strain NBP2, active compounds read low", "result": 0.992},
      {"measurement": "normalized growth", "setting": "locus YDR195W, strain ref2", "result": "0.78 (active)"},
      {"measurement": "normalized growth", "setting": "locus YDR297W, strain sur2, active compounds read low", "result": 1},
      {"measurement": "normalized growth", "setting": "locus YDR318W, strain mcm21, active compounds read low", "result": 0.974},
      {"measurement": "normalized growth", "setting": "locus YDR334W, strain swr1, active compounds read low", "result": 1.03},
      {"measurement": "normalized growth", "setting": "locus YDR335W, strain msn5, active compounds read low", "result": 1.02},
      {"measurement": "normalized growth", "setting": "locus YDR388W, active compounds read low", "result": 0.996},
      {"measurement": "normalized growth", "setting": "locus YDR392W, strain spt3, active compounds read low", "result": "0.633 (active)"},
      {"measurement": "normalized growth", "setting": "locus YDR502C, strain sam2, active compounds read low", "result": 0.983},
      {"measurement": "normalized growth", "setting": "locus YEL003W, strain gim4, active compounds read low", "result": 0.961},
      {"measurement": "normalized growth", "setting": "locus YEL037C, strain rad23, active compounds read low", "result": 1.01},
      {"measurement": "normalized growth", "setting": "locus YEL061C, strain CIN8 (second series), active compounds read low", "result": 1.02},
      {"measurement": "normalized growth", "setting": "locus YEL061C, strain CIN8, active compounds read low", "result": 1.01},
      {"measurement": "normalized growth", "setting": "locus YER015W, strain faa2, active compounds read low", "result": 1.02},
      {"measurement": "normalized growth", "setting": "locus YER016W, strain bim1, active compounds read low", "result": 0.999},
      {"measurement": "normalized growth", "setting": "locus YER110C, active compounds read low", "result": 0.979},
      {"measurement": "normalized growth", "setting": "locus YER111C, strain swi4, active compounds read low", "result": 1.04},
      {"measurement": "normalized growth", "setting": "locus YER155C, strain BEM2 (second series), active compounds read low", "result": "0.788 (active)"},
      {"measurement": "normalized growth", "setting": "locus YER155C, strain BEM2, active compounds read low", "result": 1.01},
      {"measurement": "normalized growth", "setting": "locus YER167W, strain BCK2, active compounds read low", "result": 1.02},
      {"measurement": "normalized growth", "setting": "locus YFR010W, strain ubp6, active compounds read low", "result": 0.995},
      {"measurement": "normalized growth", "setting": "locus YGL078C, strain dbp3, active compounds read low", "result": 0.995},
      {"measurement": "normalized growth", "setting": "locus YGL086W, strain mad1, active compounds read low", "result": 0.968},
      {"measurement": "normalized growth", "setting": "locus YGL167C, strain pmr1, active compounds read low", "result": 1.02},
      {"measurement": "normalized growth", "setting": "locus YGL173C, strain kem1, active compounds read low", "result": 1.01},
      {"measurement": "normalized growth", "setting": "locus YGL227W, strain vid30, active compounds read low", "result": 1.02},
      {"measurement": "normalized growth", "setting": "locus YGL240W, strain doc1, active compounds read low", "result": 0.969},
      {"measurement": "normalized growth", "setting": "locus YGL248W, strain PDE1, active compounds read low", "result": 1.02},
      {"measurement": "normalized growth", "setting": "locus YGL253W, strain hxk2, active compounds read low", "result": 0.994},
      {"measurement": "normalized growth", "setting": "locus YGR078C, strain PAC10, active compounds read low", "result": 1},
      {"measurement": "normalized growth", "setting": "locus YGR135W, strain pre9, active compounds read low", "result": 0.978},
      {"measurement": "normalized growth", "setting": "locus YGR252W, strain gcn5, active compounds read low", "result": 0.906},
      {"measurement": "normalized growth", "setting": "locus YHR013C, strain ard1, active compounds read low", "result": 1.09},
      {"measurement": "normalized growth", "setting": "locus YHR027C, strain rpn1, active compounds read low", "result": 0.997},
      {"measurement": "normalized growth", "setting": "locus YHR030C, strain SLT2, active compounds read low", "result": "1.02 and 0.959"},
      {"measurement": "normalized growth", "setting": "locus YHR079C, strain IRE1 (second series), active compounds read low", "result": 0.996},
      {"measurement": "normalized growth", "setting": "locus YHR079C, strain IRE1, active compounds read low", "result": 0.955},
      {"measurement": "normalized growth", "setting": "locus YHR094C, strain hxt1, active compounds read low", "result": 0.954},
      {"measurement": "normalized growth", "setting": "locus YHR129C, strain ARP1, active compounds read low", "result": 1.02},
      {"measurement": "normalized growth", "setting": "locus YHR142W, strain chs7, active compounds read low", "result": 1.01},
      {"measurement": "normalized growth", "setting": "locus YHR200W, strain rpn10, active compounds read low", "result": 0.997},
      {"measurement": "normalized growth", "setting": "locus YIL066C, strain RNR3, active compounds read low", "result": 1.01},
      {"measurement": "normalized growth", "setting": "locus YIL073C, strain SPO22, active compounds read low", "result": 0.993},
      {"measurement": "normalized growth", "setting": "locus YIL125W, strain kgd1, active compounds read low", "result": 1},
      {"measurement": "normalized growth", "setting": "locus YIR030C, strain dcg1, active compounds read low", "result": 1},
      {"measurement": "normalized growth", "setting": "locus YJL092W, strain hpr5, active compounds read low", "result": 1.02},
      {"measurement": "normalized growth", "setting": "locus YJL095W, strain BCK1 (second series), active compounds read low", "result": 1.01},
      {"measurement": "normalized growth", "setting": "locus YJL095W, strain BCK1, active compounds read low", "result": "0.994 and 0.966"},
      {"measurement": "normalized growth", "setting": "locus YJL115W, strain asf1, active compounds read low", "result": 1.02},
      {"measurement": "normalized growth", "setting": "locus YJL129C, strain trk1, active compounds read low", "result": 1.1},
      {"measurement": "normalized growth", "setting": "locus YJL134W, strain LCB3, active compounds read low", "result": 1.01},
      {"measurement": "normalized growth", "setting": "locus YJL154C, strain vps35, active compounds read low", "result": 1.03},
      {"measurement": "normalized growth", "setting": "locus YJL164C, strain tpk1, active compounds read low", "result": 0.977},
      {"measurement": "normalized growth", "setting": "locus YJL166W, strain qcr8, active compounds read low", "result": 1},
      {"measurement": "normalized growth", "setting": "locus YJL168C, strain set2, active compounds read low", "result": 0.997},
      {"measurement": "normalized growth", "setting": "locus YJL187C, strain SWE1 (second series), active compounds read low", "result": 1.01},
      {"measurement": "normalized growth", "setting": "locus YJL187C, strain SWE1, active compounds read low", "result": 1.03},
      {"measurement": "normalized growth", "setting": "locus YJR043C, strain POL32, active compounds read low", "result": 0.967},
      {"measurement": "normalized growth", "setting": "locus YJR066W, strain TOR1, active compounds read low", "result": 0.918}
    ]}
  ]
}
